Screens from PubChem BioAssay.
Rows were chosen to be rich in hits. Some 32% of all compounds tested hit in one or more screens of this group.
CYP2C19 inhib: blocks human cytochrome P450 2C19. P33261. CYP2C19 Supersomes, luciferin-H EGE luminescence, 30 min. inhibition, % at 5 µM. 96,000 tested, 21% active;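 active = CYP2C19 inhibition above a set limit at 5 µM in the primary screen, cut at about 50% in these data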;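 also: plate controls were negative control wells for no effect and 2.5 mM tranylcypromine positive control for full effect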
PostGolgi ctrl: growth of the yeast control strain, post-Golgi counter-screen | efflux-deficient yeast background strain, growth absorbance A615, 16 h | inhibition, % at 10 µM | 98,000 tested, 5% active
CYP2C19 activ: cytochrome P450 2C19 (human) activation | recombinant CYP2C19, luciferin-H EGE luminescence; hits give high values; 0 = fully inhibited enzyme, 1 = untreated enzyme | activation factor at 5 µM | 96,000 tested, under 10 active;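 active = activation factor of at least 2 at 5 µM in the primary screen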;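 also: 0 = wells with 2.5 mM tranylcypromine and 1 = vehicle-only wells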
CYP2C9 inhib: blocks human cytochrome P450 2C9; P11712; CYP2C9 Supersomes, luciferin-H conversion, luminescence; inhibition, % at 5 µM; 96,000 tested, 20% active; AID 777;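 active = blocking of liver enzyme CYP2C9 beyond about 50% at 5 µM, limit read from the data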
Target sequence (P11712 whole entry, looked up): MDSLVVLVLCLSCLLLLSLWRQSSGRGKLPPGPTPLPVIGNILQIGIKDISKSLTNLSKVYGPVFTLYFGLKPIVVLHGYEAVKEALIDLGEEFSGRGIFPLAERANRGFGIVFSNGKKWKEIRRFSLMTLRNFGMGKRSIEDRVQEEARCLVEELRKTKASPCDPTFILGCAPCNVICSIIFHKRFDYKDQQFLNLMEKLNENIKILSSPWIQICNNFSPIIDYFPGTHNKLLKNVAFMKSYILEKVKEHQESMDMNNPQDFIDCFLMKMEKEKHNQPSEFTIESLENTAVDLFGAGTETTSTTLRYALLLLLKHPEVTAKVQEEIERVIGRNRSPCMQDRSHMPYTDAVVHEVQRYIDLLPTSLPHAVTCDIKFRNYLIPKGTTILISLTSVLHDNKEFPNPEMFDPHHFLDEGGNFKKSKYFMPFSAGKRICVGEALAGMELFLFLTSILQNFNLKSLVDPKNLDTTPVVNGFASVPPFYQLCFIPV
PostGolgi yeast: growth inhibition of a yeast mutant, post-Golgi transport screen. AID 739. post-Golgi transport phenotypic cell assay. inhibition, % at 10 µM. 98,000 tested, 0.9% active;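 also: yeast cells grown in 1536-well plates; yeast grown about 18 h at 30C before absorbance read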
CYP2C9 act: increases human cytochrome P450 2C9 activity; recombinant CYP2C9, luciferin-H conversion, luminescence; hits give high values; factor 1 = untreated enzyme, 0 = blocked; activation factor at 5 µM; P11712; 96,000 tested, 1.4% active; AID 1024;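 active = activation factor of 2 or more for CYP2C9 at a 5 µM dose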;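 also: 0 = sulfaphenazole-blocked wells and 1 = vehicle-only wells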
The depositor's hits bear a star; . = no result given. Rule as the data show it, unless noted: active = inhibition above about 30%; inactive = the rest.

SMILES	CYP2C19 inhib	PostGolgi ctrl	CYP2C19 activ	CYP2C9 inhib	PostGolgi yeast	CYP2C9 act
CC(C)CNC1=CC(=O)CC(c2ccco2)C1 (configuration not stated)	55*	7	0.4	22	2	0.8
CCC(=O)Nc1nc(-c2ccc3c(c2)OCCO3)cs1	3	14	1	-9	5	1.1
CCOP(=O)(c1ccccc1)c1nc(-c2ccccc2C)oc1N1CCCCC1 (configuration not stated)	8	26	0.9	10	1	0.9
CCOC(=O)C(C)S(=O)(=O)c1ccc(C(F)(F)F)cn1 (configuration not stated)	54*	-4	0.5	1	-22	1
O=C1CCCc2[nH]nc(-c3cccnc3)c21	-12	2	1.1	-6	3	1.1
CCNC(=O)N1CCNC(=O)C1CC(=O)OC (configuration not stated)	5	31*	0.9	-4	1	1
COc1ccc(Cl)cc1N1C(=O)CC(N2CCc3ccccc32)C1=O (configuration not stated)	91*	-7	0.1	33	-5	0.7
Nc1nnnn1/N=C/c1cccc(Oc2ccccc2)c1	56*	1	0.4	8	-14	0.9
CSc1nc2ccc3nc(NC(=O)C4COc5ccccc5O4)sc3c2s1 (configuration not stated)	7	6	0.9	33	-1	0.7
O=C(CN1CCN(S(=O)(=O)c2ccc(Br)cc2)CC1)Nc1ccc2c(c1)OCCO2	78*	30	0.2	35	-8	0.7
COc1ccc(/C=C2\SC(=NCc3ccccc3)N(Cc3ccccc3)C2=O)cc1OC	72*	-2	0.3	22	8	0.8
COC(=O)[C@@H](NC(=O)NCc1ccccc1Cl)C(C)C	45	5	0.6	2	-4	1
Cn1c(NC(=O)c2ccccc2Br)cc(=O)n(C)c1=O	-4	0	1	-30	-5	1.3
CCCC(=O)N(CCc1ccc(OC)cc1)Cc1nc2ccccc2c(=O)[nH]1	31	0	0.7	20	-6	0.8
CCOc1ccc(Nc2ncnc3c2cnn3Cc2ccccc2)cc1	29	14	0.7	36	9	0.6
CCC1CCCCN1C(=O)Cn1c(=O)n(CCC(=O)NCc2ccco2)c(=O)c2sccc21 (configuration not stated)	5	1	1	45	3	0.5
Fc1ccccc1OCCCCCCN1CCCC1	14	4	0.9	12	9	0.9
COc1ccccc1CNC(=O)c1nn(-c2ccc(C)cc2)c(=O)c2c1c1ccccc1n2C	21	-3	0.8	65*	-10	0.3
COc1ccc(C2N(C(=O)N3CCOCC3)CCN2S(=O)(=O)c2ccc(C)cc2)cc1 (configuration not stated)	18	8	0.8	41	5	0.6
O=C(Cn1cc2c(n1)CCCCC2)NCc1ccccc1	84*	10	0.2	-154	-15	2.5*
Cc1ccc2oc(=O)c3cc(C(=O)NCc4ccco4)sc3c2c1	44	6	0.6	-106	-5	2.1*
O=C(c1ccco1)N1CCN(C(c2ccc(F)cc2)c2nnnn2CC2CCCO2)CC1 (configuration not stated)	-4	6	1	-3	2	1
Cc1noc(/C=C/c2ccco2)c1S(=O)(=O)N1CCC(C(=O)N2c3ccccc3CC2C)CC1 (configuration not stated)	34	9	0.7	70*	8	0.3
CC(=O)Nc1ccc(C(=O)CSc2nnc(C)o2)cc1	2	3	1	3	1	1
CCOc1ccc(-c2nc(C)c(C(C)=O)n2O)cc1	18	7	0.8	34	7	0.7
CCCOC(=O)c1c(N)sc2c1CCC2	43	-4	0.6	50*	-7	0.5
Cc1nn(C)c(C)c1/C=C1/SC(=S)NC1=O	0	7	1	23	14	0.8
CCOc1ccc(N(CC(=O)N2CCN(c3ccccc3)CC2)S(=O)(=O)c2c(C)noc2C)cc1	37	9	0.6	9	6	0.9
